For 17 molecules, RAM network inhibition results are on record in PubChem BioAssay.

Active and inactive are the calls of the source.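 How the source made its calls: active means RAM network inhibition above 8.4% in each of two replicates, 3 SD over the compound average; inconclusive means above 8.4% inhibition in only one replicate; inactive means 8.4% inhibition or less in each replicate.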

This test is described as follows: RAM signaling pathway blockade in yeast – S. cerevisiae, Pdr1DBD-CYC8 efflux-inhibited sensitized strain, primary screen (AID 1298).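 Further: 0% = DMSO untreated cells without growth and 100% = 10 µM 1-NA-PP1 full growth; higher means more yeast growth rescued from 5-FOA killing.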 As to conditions: S. cerevisiae cbk1-as DSE1-URA3 strain, 5-FOA growth OD615, 2 d; at 50 µM; stronger effect = higher value.
As to `CCOc1ccc(OCC)c(Nc2cc(C)nc3nc(C)nn23)c1`, the RAM network inhibition is 6.18% (inactive). Regarding `O=C(Cn1cc2c(n1)CCCC2)NCCCN1CCN(C2CCCCC2)CC1`, the RAM network inhibition is 0.77% (inactive).

In the case of `Cc1ccc(CN2CCN(CC(=O)N3CCC(C(N)=O)CC3)C2=O)cc1`, the RAM network inhibition was 3.53% (inactive).

Take `O=C(c1ccc(CS(=O)(=O)c2ccc(Br)cc2)o1)N1CCN(C2CCCCC2)CC1`: the RAM network inhibition was 0.46% (inactive). In the case of `CCN(CC)C(=O)CCCOc1ccc(Cl)cc1Cl`, the RAM network inhibition is 0.45% (inactive). Regarding `O=C(O)c1ccc(NS(=O)(=O)c2cc(Cl)ccc2Cl)cc1`, the RAM network inhibition was 4.43% (inactive). As for `S=c1[nH]nc(CSc2nc3ccccc3s2)o1`, the figure is 0.83% (inactive); as for `CCn1c(=O)cc(OCC(=O)N2CCc3ccccc32)c2ccccc21`, 3.25% (inactive). Take `COC(=O)c1c(C)nn(-c2ccccc2)c1N`: the RAM network inhibition is -0.37% (inactive). Take `Fc1ccc(CN2CCCCCCC2)cc1F`: the RAM network inhibition is 0.52% (inactive). As for `COc1ccccc1NC(=O)C1CCCN(S(=O)(=O)c2cnc[nH]2)C1` (configuration not stated), the RAM network inhibition is 0.84% (inactive). Consider `O=C(/C=N/O)Nc1ccccc1C(=O)O`, for which the RAM network inhibition is 4.14% (inactive).

For `O=C(NC(C(=O)c1ccccc1)N1CCOCC1)c1ccccc1` (configuration not stated), the RAM network inhibition is 1.98% (inactive). Consider `COc1ccc(S(=O)(=O)N2CCN(C)CC2)c2ccccc12`, for which the RAM network inhibition is 2.19% (inactive).

As to `CCOc1cccc(NC(=O)Cc2cccs2)c1`, the RAM network inhibition is 4.72% (inactive). `CCSc1nnc2c(n1)OC1(CCCC1)Nc1ccccc1-2`: the RAM network inhibition is 5.92% (inactive). As for `COc1ccc2c(c1)OC1(C)CC2C(C(=O)c2ccccc2OC)C(=O)N1` (configuration not stated), the RAM network inhibition was 1.48% (inactive).
